# Screening data from PubChem BioAssay.
# Hits are enriched below; roughly 9.2% of the tested compounds scored in any of these assays.
# NPC1 promoter act: qHTS Assay for NPC1 Promoter Activators. Huh7 NPC1 promoter luciferase reporter, 24 h. Potency, µM (series often up to 9.22 µM), for the others: at the top dose activation, usual class: activators. 2.4% of 320,000 active; also: % of control where 0% means no effect; nearly all actives have a fitted effect of over 60% in size
#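 Luminescence from an NPC1 promoter-driven luciferase reporter in stably transfected Huh7 cells was measured after 24 h compound treatment at 37 °C, followed by 10 min ambient incubation with luciferase detection reagent.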
# ELG1 repair inh: qHTS screen for small molecules that inhibit ELG1-dependent DNA repair in human embryonic kidney (HEK293T) cells expressing luciferase-tagged ELG1. 2.3% of 330,000 active. HEK293T ELG1-luciferase reporter, luminescence, 16 h; DNA damage induced by 5-fluorouridine. Potency, µM (top dose mostly 46.1 µM), for the others: top-dose activity change, negative = inhibition, hits mostly inhibitors; also: % is scaled to controls: 0 for no effect and ±100 for the full control effect; nearly all actives have a fitted effect of over 55% in size
#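 Step one: seed 2,000 cells per well. Step two: pin-transfer compound or DMSO alongside 5-fluorouridine. Step three: incubate 16 hr, 37 °C, 5% CO2. Step four: add ONE-Glo, wait 30 min, read luminescence.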
# ELG1 genotoxic: qHTS screen for small molecules that induce genotoxicity in human embryonic kidney (HEK293T) cells expressing luciferase-tagged ELG1. HEK293T ELG1-luciferase reporter, luminescence, 16 h. AID 504466, 2011. Potency, µM (highest dose often 46 µM), without a hit: top-dose activity change, positive = activation, most hits filed as activators. 1.3% of 330,000 active; also: % of control where 0% means no effect; nearly all actives have a fitted effect of over 60% in size
#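 ELG1-luciferase HEK293T cells, 2,000/well; compound pinned in; 16 hr, 37 °C, 5% CO2; ONE-Glo, 30 min RT; luminescence on CCD imager.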
# Rab9 promoter act: qHTS Assay for Rab9 Promoter Activators; Huh7 Rab9 promoter-luciferase reporter, luminescence, 24 h; 2.8% of 320,000 active; Potency, µM (titrated, usually from 9.22 µM), for the others: top-dose activation, negative = inhibition, most hits filed as activators; also: % of control where 0% means no effect; nearly all actives have a fitted effect of over 60% in size
#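 Luciferase signal after 10 min detection reagent at ambient indicates Rab9 promoter upregulation; stably transfected Huh7 cells were treated 24 h with compound in DMSO at 37 °C, 5% CO2.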
# SMN2 splice up: qHTS Assay for Enhancers of SMN2 Splice Variant Expression. HEK293 SMN2-luciferase splicing reporter, luminescence, 30-36 h. AID 1458, 2008. 2.8% of 210,000 active. Potency, µM (top dose mostly 46.1 µM), without a hit: at the highest dose activity change, positive = activation, most hits filed as activators; also: % of control where 0% means no effect; nearly all actives have a fitted effect of over 55% in size
#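 HEK293 cells carry an SMN2 minigene-luciferase reporter in which exon 7 inclusion puts luciferase in frame. Cells were seeded at 2000 cells/well, attached for 10-12 hours, then exposed to compounds for 30-36 hours at 37C before ONE-Glo luminescence.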
# FLuc counter: qHTS profiling assay for firefly luciferase inhibitor/activator using purifed enzyme and Km concentrations of substrates (counterscreen for miR-21 project) | Luciferin 4-monooxygenase (Photinus pyralis), P08659 | purified FLuc, Km substrates, luminescence inhibition | Potency, µM (doses to about 57.5 µM), inactives show at the top dose activity change, negative = inhibition, most hits filed as inhibitors | 6.9% of 360,000 active | AID 588342, 2011;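 also: plate controls were vehicle for no effect and reference inhibitor for full effect; nearly all actives have a fitted effect of over 55% in size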
# Target sequence (P08659 whole entry, looked up): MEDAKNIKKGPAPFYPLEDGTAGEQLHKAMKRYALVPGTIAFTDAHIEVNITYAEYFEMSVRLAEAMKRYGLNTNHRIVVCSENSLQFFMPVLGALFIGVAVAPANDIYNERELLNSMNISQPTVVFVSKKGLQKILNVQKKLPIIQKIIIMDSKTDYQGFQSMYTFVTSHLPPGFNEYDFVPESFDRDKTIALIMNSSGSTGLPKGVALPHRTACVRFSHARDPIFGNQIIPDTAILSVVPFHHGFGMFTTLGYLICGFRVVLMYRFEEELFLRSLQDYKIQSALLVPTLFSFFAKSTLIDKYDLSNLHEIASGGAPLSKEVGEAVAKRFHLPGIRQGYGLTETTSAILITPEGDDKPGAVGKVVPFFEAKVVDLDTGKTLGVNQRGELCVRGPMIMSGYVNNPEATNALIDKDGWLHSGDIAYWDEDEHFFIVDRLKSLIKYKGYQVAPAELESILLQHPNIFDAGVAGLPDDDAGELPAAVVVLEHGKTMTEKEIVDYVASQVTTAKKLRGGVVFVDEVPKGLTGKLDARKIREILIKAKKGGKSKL
#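 Purified P. pyralis luciferase, 10 nM final, with Km-level 10 uM D-luciferin and 10 uM ATP in 50 mM Tris acetate pH 7.5, 10 mM Mg acetate, 0.01% Tween-20, 0.05% BSA; 6-point qHTS titration about 60 µM downward; luminescence read.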
# ELG1 FLuc counter: qHTS screen for small molecules that inhibit ELG1-dependent DNA repair: Hit Confirmation in Cell-Based Luciferin Assay. shares compounds with ELG1 repair inh. Potency, µM (series often up to 46.1 µM), inactives show at the highest dose activity change, negative = inhibition, actives largely listed as inhibitors. 3% of 350 active. cell-free firefly luciferase luminescence counter-screen, ViewLux; also: % is scaled to controls: 0 for no effect and ±100 for the full control effect
# ELG1-Luc inh: HTS assay for small molecules that inhibit ELG1-dependent DNA repair in human embryonic kidney (HEK293T) cells expressing luciferase-tagged ELG1: Hit Confirmation; shares compounds with ELG1 repair inh; HEK293T ELG1-luciferase levels, luminescence; cells co-treated with 5-fluorouridine; Potency, µM (titrated, usually from 46.1 µM), for the others: at the top dose activity change, negative = inhibition, most hits filed as inhibitors; 68% of 670 active; AID 624248, 2012; also: % is scaled to controls: 0 for no effect and ±100 for the full control effect; nearly all actives have a fitted effect of over 55% in size
# ELG1-Luc MMS: MMS-stimulated human ELG1 repair inhibition, confirmed; shares compounds with ELG1 repair inh; HEK293T luciferase-tagged ELG1 level, MMS stimulated; Potency, µM (doses to about 46.1 µM), for inactives: at the highest dose activity change, negative = inhibition, actives largely listed as inhibitors; 53% of 670 active; also: % is scaled to controls: 0 for no effect and ±100 for the full control effect; nearly all actives have a fitted effect of over 60% in size
# ELG1 5FU viab: qHTS screen for small molecules that inhibit ELG1-dependent DNA repair: Hit Confirmation with 5FU Viability; AID 624250, 2012; shares compounds with ELG1 repair inh; Potency, µM (top dose mostly 46.1 µM), for inactives: top-dose activity change, negative = viability loss, most hits filed as cytotoxic; cell viability with 5-FU, ELG1-dependent repair; 670 tested, under 10 active;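 also: ELG1-luc HEK293T cells cotreated with 5-fluorouridine at 10 µM final; viability measured 16 h after compound addition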
# ELG1 MMS cell: qHTS screen for small molecules that inhibit ELG1-dependent DNA repair: Hit Confirmation with MMS Viability | shares compounds with ELG1 repair inh | 33% of 670 active | Cell viability with MMS, ELG1-dependent DNA repair | Potency, µM (top dose mostly 46.1 µM), for inactives: at the top dose activity change, negative = viability loss, usual class: cytotoxic;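 also: ELG1-luc HEK293T cells co-treated with 10 µM MMS; viability read 16 h after compound addition; % is scaled to controls: 0 for no effect and ±100 for the full control effect; nearly all actives have a fitted effect of over 60% in size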
# ELG1 unstim viab: qHTS screen for small molecules that inhibit ELG1-dependent DNA repair: Hit Confirmation with Unstimulated Viability Assay; shares compounds with ELG1 repair inh; cell viability counter-screen, unstimulated, luminescence; Potency, µM (titrated, usually from 45.9 µM), for inactives: top-dose activity change, negative = loss of viability, usual class: cytotoxic; 8% of 900 active; AID 624252, 2012;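 also: compound exposure lasted 16 hours before reading; % is scaled to controls: 0 for no effect and ±100 for the full control effect; nearly all actives have a fitted effect of over 55% in size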
# FLuc biochem: qHTS screen for small molecules that inhibit ELG1-dependent DNA repair: Hit Confirmation in Biochemical Luciferin Assay; shares compounds with ELG1 repair inh; purified firefly luciferase, luminescence counter-screen; Potency, µM (titrated, usually from 57.5 µM), inactives show at the highest dose activity, negative = inhibition, hits mostly inhibitors; 10% of 350 active; also: % is scaled to controls: 0 for no effect and ±100 for the full control effect
# An asterisk follows results filed as active; ? = inconclusive; . = no result shown. Calls follow the shape of the dose curve; as a rule, active = well fitted curve in the direction sought with a large enough effect; inconclusive = small, poorly fitted or top-dose-only effect, or another doubt; inactive = no such curve, though single readings can be large; an effect the other way counts as inactive or inconclusive. Potency is read from the fitted curve at half-maximal effect.
SMILES,NPC1 promoter act,ELG1 repair inh,ELG1 genotoxic,Rab9 promoter act,SMN2 splice up,FLuc counter,ELG1 FLuc counter,ELG1-Luc inh,ELG1-Luc MMS,ELG1 5FU viab,ELG1 MMS cell,ELG1 unstim viab,FLuc biochem
c1ccc(CC2CCN(c3ncnc4sccc34)CC2)cc1,-36.9%,1.64µM*,-5.3%,-29.0%,-40.8%,-14.1%,30.9%,23.1%,1.58µM*,-10.2%,1.99µM*,?,?
COc1ccc(CN(C(=O)COc2ccccc2OC)C2CCS(=O)(=O)C2)cc1 (configuration not stated),.,.,.,.,.,-1.3%,.,.,.,.,.,.,.
COc1ccccc1N1CCN(C(=O)CN(C)S(=O)(=O)c2cc(C)ccc2OC)CC1,-7.1%,-29.6%,-5.4%,-11.1%,.,2.8%,.,.,.,.,.,.,.
Cc1ccc2c(c1)nnn2C1CCN(CC(=O)NNC(=O)c2ccco2)CC1,-2.4%,-11.0%,-5.4%,-5.8%,.,0.2%,.,.,.,.,.,.,.
COc1ccc(Nc2nc3c(S(=O)(=O)c4ccc(Br)cc4)nnn3c3ccsc23)c(OC)c1,.,.,.,.,.,1.0%,.,.,.,.,.,.,.
COc1ccc(C(=O)NC(=O)CSc2n[nH]c(N)n2)cc1,.,6.9%,0.8%,.,.,.,.,.,.,.,.,.,.
Cc1ccc(Nc2nc(-c3ccncc3)nc3ccccc23)cc1,-0.7%,2.59µM*,6.0%,-6.2%,.,1.4%,42.4%,3.97µM*,18.4%,-1.8%,-14.4%,-18.3%,-10.5%
Cc1cccc(/C=C/c2onc(C)c2S(=O)(=O)N2CCC(C(=O)N3CCC(C)CC3)CC2)c1,0.2%,1.83µM*,-9.7%,-2.9%,.,0.2%,.,1.25µM*,13.2%,?,-6.0%,?,.
Cc1cc(NC(=O)Cc2ccccc2)c2ccccc2n1,-24.6%,?,-0.2%,-30.1%,-101.4%,-3.7%,.,?,1.99µM*,1.1%,2.5µM*,?,.
CN(C)c1ccnc2sc3c(=O)n(-c4ccccc4)cnc3c12,1.1%,11.6µM*,-13.0%,-0.5%,16.9%,-0.1%,11.7%,15.8µM*,?,13.5%,0.2%,?,-9.8%
COc1cc(NC(=O)C2CCC(CNc3c(N4CCCCC4)c(=O)c3=O)CC2)cc(OC)c1 (configuration not stated),-2.0%,?,9.7%,0.2%,11.4%,-1.9%,-8.8%,11.2µM*,-7.7%,?,-16.3%,?,-5.6%
CCOc1ccc(NC(=O)N2CCN3CCCCC3C2)cc1 (configuration not stated),.,.,.,.,.,-1.8%,.,.,.,.,.,.,.
O=C(COc1ccc(Br)cc1)NCc1cn2ccccc2n1,-4.1%,-4.7%,-1.3%,2.1%,.,-1.3%,.,.,.,.,.,.,.
CN(CC(=O)Nc1cccc(F)c1)C(=O)c1csc2c1CCCC2,-3.6%,1.6%,17.7%,11.4%,.,-1.6%,.,.,.,.,.,.,.
CS(=O)(=O)N1CCCC(c2nc(-c3ccc(S(=O)(=O)NCc4ccccc4)cc3)no2)C1 (configuration not stated),-12.6%,3.66µM*,-11.6%,-18.2%,-69.3%,7.4%,.,14.1µM*,1.99µM*,-20.0%,1.99µM*,14.1µM*,.
CCOc1ncccc1C(=O)OCC(=O)Nc1cccc(C(C)=O)c1,4.8%,-2.8%,2.0%,-7.0%,-3.8%,-3.8%,.,.,.,.,.,.,.
COc1ccc(-c2cnc(-c3cccnc3)o2)cc1,.,.,.,.,11.2µM*,.,.,.,.,.,.,2.8%,.
CC1CN(S(=O)(=O)c2ccc(C(=O)NCCCn3ccnc3)cc2)CC(C)O1 (configuration not stated),1.5%,0.731µM*,-17.8%,-2.0%,-49.8%,1.2%,?,4.7%,0.0281µM*,-3.1%,0.0315µM*,?,-7.0%
Cc1ccccc1-n1c(SCc2csc(Nc3ccccc3)n2)nnc1-c1cccnc1,0.3%,?,-8.0%,-1.1%,-13.0%,?,.,.,.,.,.,.,.
CCOC(=O)N1CCN(C(=O)c2cc(-c3ccncc3)nc3ccccc23)CC1,-18.5%,?,-0.3%,-14.1%,.,2.2%,.,.,.,.,.,.,.
